Results filed as inconclusive are left out. Where a call stands in place of a potency, no number is given. Unmarked numbers belong to inactive results. Calls of active or inactive are those of the source. Calls follow the shape of the dose curve; as a rule, active = well fitted curve in the direction sought with a large enough effect; inconclusive = small, poorly fitted or top-dose-only effect, or another doubt; inactive = no such curve, though single readings can be large; an effect the other way counts as inactive or inconclusive.
What was measured:
[1] = qHTS assay to identify small molecule inhibitors of chordoma cells - UCH-1 (AID 1259355); also: nearly all actives have a fitted effect of over 55% in size
How it was run: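 800 cells/well, overnight attach; compounds pinned at 15 concs, then auranofin/camptothecin/doxorubicin/rubitecan/topotecan combo added; 48hr 37 C, 5% CO2; CellTiter-Glo, 30min RT, luminescence.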

[2] = qHTS assay to identify small molecule inhibitors of chordoma cells - UCH-2 (AID 1259356); also: series mostly up to about 46 µM
[3] = NS1 protein of Zika virus - qHTS assay to identify small molecule inhibitors in human HEK 293 cells (AID 1347053); also: nearly all actives have a fitted effect of over 55% in size; also: potency is read from the fitted curve at half-maximal effect
How it was run: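 Compound-treated (1 h pre-infection) HEK 293 cells infected with ZIKV MR766, MOI = 0.5; after 24 h at 37 C, NS1 read by TR-FRET; data normalized to uninfected and infected controls.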

[4] = qHTS of pediatric cancer cell lines to identify multiple opportunities for drug repurposing: Primary screen for TC32 cells (AID 1347089); also: nearly all actives have a fitted effect of over 60% in size; also: potency is read from the fitted curve at half-maximal effect
How it was run: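 A viability screen of TC32 cells was run over 48 h, with primary MIPE doses spanning 0.78 nM–46 µM and NPC doses 0.59 nM–46 µM. ATP luminescence (CellTiter-Glo) served as the read-out.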

[5] = qHTS of pediatric cancer cell lines to identify multiple opportunities for drug repurposing: Primary screen for DAOY cells (AID 1347090); also: nearly all actives have a fitted effect of over 55% in size; also: potency is read from the fitted curve at half-maximal effect
How it was run: (§1)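 Cell viability, CellTiter-Glo luminescence; 500-1,000 cells/well, 8- or 11-point titration, 48 h compound exposure at 37 degrees C, 5% CO2. Controls: DMSO neutral, bortezomib 2.3 µM final as positive.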

[6] = qHTS of pediatric cancer cell lines to identify multiple opportunities for drug repurposing: Primary screen for A673 cells (AID 1347092); also: nearly all actives have a fitted effect of over 45% in size; also: potency is read from the fitted curve at half-maximal effect
How it was run: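 Titration-based qHTS on A673 cells: MIPE compounds spanned 11 points (0.78 nM to 46 µM final), NPC compounds 8 points (0.59 nM to 46 µM final). Viability after 48 h was measured by ATP luminescence.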

[7] = qHTS of pediatric cancer cell lines to identify multiple opportunities for drug repurposing: Primary screen for SK-N-MC cells (AID 1347093); also: potency is read from the fitted curve at half-maximal effect
How it was run: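 Metabolically active cells were quantified by ATP-dependent luminescence (CellTiter-Glo, 15 min at room temperature) following 48 h treatment. Cells had been plated at 500-1,000 per well and settled for 5 h beforehand.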

[8] = qHTS of pediatric cancer cell lines to identify multiple opportunities for drug repurposing: Primary screen for BT-37 cells (AID 1347094); also: potency is read from the fitted curve at half-maximal effect
How it was run: (§2)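 Quantitative HTS format: each compound titrated (MIPE 11 points from 0.78 nM, NPC 8 points from 0.59 nM) onto cells plated 5 hours earlier. After 48 h at 37 degrees C, CellTiter-Glo luminescence was recorded.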

[9] = qHTS of pediatric cancer cell lines to identify multiple opportunities for drug repurposing: Primary screen for NB-EBc1 cells (AID 1347095); also: potency is read from the fitted curve at half-maximal effect
How it was run: as §2

[10] = qHTS of pediatric cancer cell lines to identify multiple opportunities for drug repurposing: Primary screen for U-2 OS cells (AID 1347096); also: nearly all actives have a fitted effect of over 50% in size
How it was run: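 Cells (500-1,000/well) rested 5 h, then received compounds for 48 h; metabolically active cells were measured by CellTiter-Glo luminescence. Final concentrations spanned up to 46 µM (MIPE, 11-point) or 0.59 nM-46 µM (NPC, 8-point) in primary screens, 11-point in follow-ups.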

[11] = qHTS of pediatric cancer cell lines to identify multiple opportunities for drug repurposing: Primary screen for SJ-GBM2 cells (AID 1347091); also: potency is read from the fitted curve at half-maximal effect
How it was run: as §1

[12] = P-glycoprotein substrates identified in KB-8-5-11 adenocarcinoma cell line, qHTS therapeutic library screen (AID 1346987); also: series mostly up to about 44 µM; nearly all actives have a fitted effect of over 65% in size
How it was run: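 Compounds are pinned in dose-response onto KB-8-5-11 cells (500 cells/well, colchicine-free medium) and left 72 h at 37 degree C. CellTiter-Glo luminescence then yields AC50 values.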

CN(CCCN1c2ccccc2CCc2ccccc21)CC(=O)c1ccc(Cl)cc1
Potency [1]: inactive
Potency [2]: inactive
Potency [3]: inactive
Potency [4]: inactive
Potency [5]: inactive
Potency [6]: inactive
Potency [7]: inactive
Potency [8]: inactive
Potency [9]: inactive

CN(C)CCOC(c1ccc(Cl)cc1)c1ccccn1 (centres undefined)
Potency [1]: inactive
Potency [2]: inactive
Potency [3]: inactive
Potency [4]: inactive
Potency [5]: inactive
Potency [6]: inactive
Potency [7]: inactive
Potency [8]: inactive
Potency [9]: inactive

CN1CCc2cccc3c2[C@H]1Cc1ccc(O)c(O)c1-3
Potency [1]: inactive
Potency [2]: inactive
Potency [10]: inactive

Nc1nc(Cl)nc2c1ncn2[C@@H]1O[C@H](CO)[C@@H](O)[C@@H]1F
Potency [1]: inactive
Potency [2]: inactive
Potency [3]: 4.47 µM (active)
Potency [4]: 0.264 µM (active)
Potency [5]: 0.422 µM (active)
Potency [6]: 0.422 µM (active)
Potency [7]: 0.0299 µM (active)
Potency [8]: 0.309 µM (active)
Potency [9]: 0.211 µM (active)
Potency [10]: inactive

C#C[C@]1(O)CC[C@H]2[C@@H]3[C@H](C)CC4=C(CCC(=O)C4)[C@H]3CC[C@@]21C
Potency [1]: inactive
Potency [2]: inactive
Potency [3]: inactive
Potency [4]: inactive
Potency [5]: inactive
Potency [6]: inactive
Potency [8]: inactive
Potency [10]: inactive

O=C1[C@H](CC[C@H](O)c2ccc(F)cc2)[C@@H](c2ccc(O)cc2)N1c1ccc(F)cc1
Potency [1]: inactive
Potency [2]: inactive
Potency [3]: inactive
Potency [4]: inactive
Potency [5]: inactive
Potency [6]: inactive
Potency [8]: inactive
Potency [9]: inactive
Potency [10]: inactive

O=C1c2cccc3c2[C@H](CCC3)CN1[C@@H]1CN2CCC1CC2
Potency [1]: inactive
Potency [2]: inactive
Potency [4]: inactive
Potency [5]: inactive
Potency [6]: inactive
Potency [9]: inactive
Potency [10]: inactive

CCc1oc2ccccc2c1C(=O)c1cc(I)c(O)c(I)c1
Potency [1]: inactive
Potency [2]: inactive
Potency [3]: inactive
Potency [4]: inactive
Potency [6]: inactive
Potency [8]: inactive
Potency [10]: inactive

NC(=O)C1(N2CCCCC2)CCN(CCCC(=O)c2ccc(F)cc2)CC1
Potency [1]: inactive
Potency [2]: inactive
Potency [3]: inactive
Potency [4]: inactive
Potency [5]: inactive
Potency [6]: inactive
Potency [7]: inactive
Potency [8]: inactive
Potency [9]: inactive
Potency [10]: inactive

CCCN(CCc1cccs1)[C@H]1CCc2c(O)cccc2C1
Potency [1]: inactive
Potency [2]: inactive
Potency [3]: inactive
Potency [4]: inactive
Potency [5]: inactive
Potency [11]: inactive
Potency [7]: inactive
Potency [9]: inactive
Potency [10]: inactive

CC(=O)O[C@]1(C(C)=O)CC[C@H]2[C@@H]3C=C(Cl)C4=CC(=O)CC[C@]4(C)[C@H]3CC[C@@]21C
Potency [1]: inactive
Potency [2]: inactive
Potency [4]: inactive
Potency [5]: inactive
Potency [11]: inactive
Potency [6]: inactive
Potency [9]: inactive
Potency [10]: inactive

O=c1[nH]c(=O)n([C@H]2C[C@H](O)[C@@H](CO)O2)cc1F
Potency [1]: inactive
Potency [2]: inactive
Potency [3]: inactive
Potency [4]: 0.264 µM (active)
Potency [6]: 0.841 µM (active)
Potency [7]: 6.68 µM (active)
Potency [9]: 2.37 µM (active)

CC(=O)OC[C@H]1O[C@@H](n2ncc(=O)[nH]c2=O)[C@H](OC(C)=O)[C@@H]1OC(C)=O
Potency [1]: inactive
Potency [2]: inactive
Potency [7]: 0.335 µM (active)
Potency [9]: 23.7 µM (active)
Potency [10]: inactive

CO[C@H]1C=CO[C@@]2(C)Oc3c(C)c(O)c4c(O)c(c(/C=N/N5CCN(C)CC5)c(O)c4c3C2=O)NC(=O)/C(C)=C\C=C[C@H](C)[C@H](O)[C@@H](C)[C@@H](O)[C@@H](C)[C@H](OC(C)=O)[C@@H]1C
Potency [1]: inactive
Potency [2]: inactive
Potency [4]: inactive
Potency [5]: inactive
Potency [11]: inactive
Potency [6]: inactive
Potency [8]: inactive
Potency [9]: inactive

CCN(CC)CCOc1ccc2c(c1)C(=O)c1cc(OCCN(CC)CC)ccc1-2
Potency [1]: inactive
Potency [2]: inactive
Potency [3]: inactive
Potency [5]: inactive

CCN(CC)CCOC(=O)C(Cc1cccc2ccccc12)CC1CCCO1 (centres undefined)
Potency [1]: inactive
Potency [2]: inactive
Potency [4]: inactive
Potency [5]: inactive
Potency [11]: inactive
Potency [6]: inactive
Potency [8]: inactive
Potency [9]: inactive

CNCCCCOc1ccccc1Cc1ccccc1
Potency [1]: inactive
Potency [2]: inactive
Potency [3]: inactive
Potency [4]: inactive
Potency [5]: inactive
Potency [6]: 26.6 µM (active)
Potency [9]: inactive
Potency [10]: inactive

Cc1ccc2c(Br)cc(Br)c(O)c2n1
Potency [1]: inactive
Potency [2]: inactive
Potency [3]: inactive
Potency [5]: 8.41 µM (active)
Potency [11]: 13.3 µM (active)
Potency [6]: 2.66 µM (active)
Potency [7]: 11.9 µM (active)
Potency [8]: 8.71 µM (active)
Potency [9]: 2.99 µM (active)

O=C1C(=O)c2ccccc2C(O)=C1C1CCC(c2ccc(Cl)cc2)CC1 (centres undefined)
Potency [1]: inactive
Potency [2]: inactive
Potency [3]: inactive
Potency [4]: inactive
Potency [5]: inactive
Potency [6]: inactive
Potency [7]: inactive
Potency [8]: inactive
Potency [10]: inactive

C#C[C@]1(O)CC[C@H]2[C@@H]3CCc4cc(OC)ccc4[C@H]3CC[C@@]21C
Potency [1]: inactive
Potency [2]: inactive
Potency [3]: inactive
Potency [4]: inactive
Potency [5]: inactive
Potency [6]: inactive
Potency [7]: inactive
Potency [8]: inactive
Potency [9]: inactive
Potency [10]: inactive

O=C(O)c1ccc(S(=O)(=O)N(Cl)Cl)cc1
Potency [1]: inactive
Potency [12]: inactive
Potency [3]: inactive
Potency [4]: inactive
Potency [5]: inactive
Potency [11]: inactive
Potency [6]: inactive
Potency [7]: inactive
Potency [8]: inactive
Potency [9]: inactive

COc1ccc(C(Cl)=C(c2ccc(OC)cc2)c2ccc(OC)cc2)cc1
Potency [1]: inactive
Potency [2]: inactive
Potency [4]: inactive
Potency [5]: inactive
Potency [7]: inactive

O=C(N/N=C/c1ccc([N+](=O)[O-])o1)c1ccc(O)cc1
Potency [1]: inactive
Potency [2]: inactive
Potency [3]: inactive
Potency [10]: inactive

CCO[C@@H]1O[C@H](C(COCc2ccccc2)OCc2ccccc2)[C@H](OCc2ccccc2)[C@H]1O (some centres undefined)
Potency [1]: inactive
Potency [2]: inactive
Potency [3]: inactive
Potency [4]: inactive
Potency [10]: inactive

O=C(Nc1ccccc1)OCC(CN1CCCCC1)OC(=O)Nc1ccccc1 (centres undefined)
Potency [1]: inactive
Potency [2]: inactive
Potency [4]: inactive
Potency [5]: inactive
Potency [7]: inactive
Potency [9]: inactive
Potency [10]: inactive

CCC(C(=O)OCCOCCN(CC)CC)c1ccccc1 (centres undefined)
Potency [1]: inactive
Potency [12]: inactive
Potency [3]: inactive
Potency [4]: inactive
Potency [5]: inactive
Potency [6]: inactive
Potency [7]: inactive
Potency [8]: inactive
Potency [9]: inactive
Potency [10]: inactive

CCC1NC(=O)c2cc(S(N)(=O)=O)c(Cl)cc2N1 (centres undefined)
Potency [1]: inactive
Potency [12]: inactive
Potency [3]: inactive
Potency [4]: inactive
Potency [5]: inactive
Potency [11]: inactive
Potency [6]: inactive
Potency [7]: inactive
Potency [8]: inactive
Potency [9]: inactive
Potency [10]: inactive

O=[N+]([O-])c1cccc(S(=O)(=O)NCCNS(=O)(=O)c2cccc([N+](=O)[O-])c2)c1
Potency [1]: inactive
Potency [12]: inactive
Potency [4]: inactive
Potency [5]: inactive
Potency [11]: inactive
Potency [6]: inactive
Potency [7]: inactive
Potency [8]: inactive
Potency [9]: inactive
Potency [10]: inactive

COc1cc(O)c(C(=O)c2ccccc2)cc1S(=O)(=O)O
Potency [1]: inactive
Potency [12]: inactive
Potency [3]: inactive
Potency [4]: inactive
Potency [5]: inactive
Potency [11]: inactive
Potency [6]: inactive
Potency [7]: inactive
Potency [8]: inactive
Potency [9]: inactive
Potency [10]: inactive

CC1=C(C(=O)O)N2C(=O)[C@@H](NC(=O)[C@H](N)c3ccccc3)[C@H]2SC1
Potency [1]: inactive
Potency [12]: inactive
Potency [4]: inactive
Potency [5]: inactive
Potency [11]: inactive
Potency [6]: inactive
Potency [7]: inactive
Potency [8]: inactive
Potency [9]: inactive
Potency [10]: inactive

CCCCCCCCCCCCSCCOCCO
Potency [1]: inactive
Potency [12]: inactive
Potency [4]: inactive
Potency [5]: inactive
Potency [11]: inactive
Potency [6]: inactive
Potency [7]: inactive
Potency [8]: inactive
Potency [9]: inactive
Potency [10]: inactive

CN(C)CCC[C@@]1(c2ccc(F)cc2)OCc2cc(C#N)ccc21
Potency [1]: inactive
Potency [12]: inactive
Potency [3]: inactive
Potency [4]: inactive
Potency [5]: inactive
Potency [11]: inactive
Potency [6]: inactive
Potency [8]: inactive
Potency [9]: inactive
Potency [10]: inactive

Cl/C(=C\n1cncn1)c1ccc(Cl)cc1Cl
Potency [1]: inactive
Potency [3]: inactive
Potency [4]: inactive
Potency [5]: inactive
Potency [11]: inactive
Potency [6]: inactive
Potency [7]: inactive
Potency [8]: inactive
Potency [10]: inactive
